High-throughput results from PubChem.
Most compounds without a hit are left out; they make up all but 17% or so of the library.
TGFb SMAD3 inh: qHTS for Inhibitors of TGF-b; HepG2 CAGA-GFP TGF-b/SMAD3 reporter, GFP fluorescence, 18 h; TGF-beta stimulated, 500 pg/mL final; Potency, µM (top dose mostly 46.1 µM), for inactives: at the highest dose activity, negative = inhibition, usual class: inhibitors; 410,000 compounds, 1.2% hits; also: % is scaled to controls: 0 for no effect and ±100 for the full control effect; nearly all actives have a fitted effect of over 65% in size
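Using HEPG2 CAGA-GFP reporter cells at 1000 cells/well, we pinned test compounds, stimulated with recombinant TGF-beta (500 pg/mL final) and measured total well GFP after 18 h.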
S2 tox: Viability Counterscreen for Primary qHTS for Inhibitors of ATXN expression. S2 cells (HEK-293 line with an ATXN2-luciferase reporter) viability, CellTiter-Fluor protease fluorescence, 24 h. Potency, µM (titrated, usually from 56.7 µM), most hits filed as cytotoxic. 400,000 compounds, 0.49% hits; also: nearly all actives have a fitted effect of over 40% in size
ATXN2 expr inh: Primary qHTS for Inhibitors of ATXN expression. Potency, µM (highest dose often 57 µM), inactives show at the highest dose activity change, negative = inhibition, hits mostly inhibitors. HEK-293 ATXN2-luciferase reporter, luminescence, 24 h. 360,000 compounds, 0.72% hits; also: % is scaled to controls: 0 for no effect and ±100 for the full control effect; nearly all actives have a fitted effect of over 55% in size
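qHTS (up to 57 uM final) was run with 24 h compound exposure of reporter cells at 37 °C. Each well was multiplexed: SteadyGlo luminescence measured ATXN2-luciferase expression after a fluorogenic Gly-Phe-AFC viability readout (25 uM final).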
DT40 TDP1 no CPT: qHTS for Inhibitors of human tyrosyl-DNA phosphodiesterase 1 (TDP1): qHTS in cells in absence of CPT. DT40 Tdp1-/- hTDP1 cells, no CPT, ATP luminescence, 48 h. Potency, µM (series often up to 46.2 µM), without a hit: at the top dose activity change, negative = growth inhibition, most hits filed as inhibitors. 420,000 compounds, 15% hits. AID 686978, 2013; also: % is scaled to controls: 0 for no effect and ±100 for the full control effect; nearly all actives have a fitted effect of over 55% in size
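Seeded 400 DT40-hTDP1 cells/well (vehicle DMSO, no 20 nM CPT); pinned compounds; ≥48 hr at 37 °C; CellTiter-Glo luminescence as viability measure.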
HepG2 viability: qHTS for Inhibitors of TGF-b: Cytotox Counterscreen. HepG2 CAGA-GFP viability, ATP luminescence, 18 h. Potency, µM (highest dose often 46.1 µM), for the others: at the highest dose activity change, negative = cytotoxicity, most hits filed as cytotoxic. 410,000 compounds, 0.76% hits. AID 588856, 2011
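HepG2 CAGA-GFP cells (1000/well, DMEM with 1% FBS) received compound, then TGF-beta at 500 pg/mL final, and were incubated 18 hours at 37 degrees C. Viability was read by CellTiter-Glo luminescence. Media-only wells were set as complete cell-killing and DMSO as no toxicity.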
DT40 TDP1 CPT: qHTS for Inhibitors of human tyrosyl-DNA phosphodiesterase 1 (TDP1): qHTS in cells in presence of CPT; chicken DT40 Tdp1-/-;hTDP1 cells + 20 nM CPT, ATP luminescence, 48 h; Potency, µM (top dose mostly 46.2 µM), without a hit: at the highest dose activity change, negative = growth inhibition, most hits filed as inhibitors; 420,000 compounds, 12% hits; AID 686979, 2013; also: % is scaled to controls: 0 for no effect and ±100 for the full control effect; nearly all actives have a fitted effect of over 55% in size
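Cell growth measured by CellTiter-Glo luminescence after a minimum 48 h, 37 C compound exposure with 20 nM CPT in Tdp1-knockout DT40 cells stably expressing hTDP1, seeded 400/well; qHTS titration format.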
Starred values were filed as active, the others as inactive; i = inactive; ? = inconclusive; / = not tested or not shown; ! = not confirmed by another sample. Calls follow the shape of the dose curve; as a rule, active = well fitted curve in the direction sought with a large enough effect; inconclusive = small, poorly fitted or top-dose-only effect, or another doubt; inactive = no such curve, though single readings can be large; an effect the other way counts as inactive or inconclusive. Potency is read from the fitted curve at half-maximal effect.

SMILES	TGFb SMAD3 inh	S2 tox	ATXN2 expr inh	DT40 TDP1 no CPT	HepG2 viability	DT40 TDP1 CPT
Cc1ccc(CCNC(=O)Cn2nc(C)c3c(C)n(-c4ccc(C)cc4)nc3c2=O)cc1	0%	/	/	?	-12%	23µM*
COc1cc([N+](=O)[O-])c2nc(C)ccc2c1[N+](=O)[O-]	?	28µM*	-25%	10µM*	-72%	9.2µM*
C=Cc1ccc(Cn2c(C)c(CNCCc3cc(OC)ccc3OC)c(C(=O)O)c2C)cc1	0%	?	-10%	13µM*	-20%	?
COc1ccc(-c2noc(CN3C(=O)c4ccccc4C3=O)n2)cc1	?	i	7%	-5%	-11%	0%
COC(=O)C1=C(c2ccc(C(C)=O)cc2)C[C@@H]2CC[C@H]1N2C(=O)NCCO	-1%	i	14%	0%	2%	6%
CCCC/C(=N\O)c1c[nH]c2ccccc12	-13%	i	6%	-4%	-4%	-26%
CC(C)N1CCC2(CC1)NC(CO)(CO)CO2	-3%	i	-32%	-10%	15%	-11%
C=CCc1cc(OC)c2c(c1OC)OCO2	/	/	/	27%	/	12%
CCc1ccc(NC(=O)Cn2c(=O)oc3cc(S(=O)(=O)N4CCCCCC4)ccc32)cc1	/	/	/	9.2µM*	-42%	12µM*
COc1ccc(O)c(CN2CCCC(C(=O)c3ccccc3SC)C2)c1 (configuration not stated)	-20%	i	-31%	15µM*	-20%	?
CCOc1ccc(NS(=O)(=O)c2ccc(Cl)c(N=Nc3c(O)[nH]c(=S)[nH]c3=O)c2)cc1Br	?	/	/	?	-48%	-10%
O=C(CSc1nc2ccccc2c(=O)n1-c1ccc(Cl)c(Cl)c1)Nc1ccc2c(c1)CCC2	?	i	6%	?	-4%	?
CC(N)[C@H](O)c1ccccc1 (some centres not stated)	/	/	/	0%	/	3%
COc1ccc(OC)c(N2C(=O)NC(=O)/C(=C/c3ccc([N+](=O)[O-])s3)C2=O)c1	?	i	18%	16µM*	9%	16µM*
C=CCn1c(O)c(C(C)=NCCCN(C)C)c(=O)[nH]c1=O	15%	i	-5%	25%	2%	13%
COC(=O)C1=C(c2cccc(OC)c2OC)C[C@@H]2CC[C@H]1N2C(=O)NCc1cccc2ccccc12	?	i	4%	?	-23%	?
CC(=O)O[C@@H]1/C=C/[C@](C)(O)C[C@@H](C)C/C=C/[C@H]2[C@H](O)C(C)=C(C)[C@H]3[C@H](Cc4ccccc4)NC(=O)[C@@]123	7%	i	2%	0.58µM*	-36%	0.58µM*
COc1cccc(NC(=O)c2cccn(Cc3ccccc3C)c2=O)c1	?	i	-13%	26µM*	-13%	?
O=C1NCN(c2ccccc2)C12CCN(C(c1nnnn1Cc1ccccc1)C1CC1)CC2 (configuration not stated)	?	?	-7%	21µM*	12%	?
Cc1cc(S(=O)(=O)NC(C)C)ccc1OCC(=O)N1CCN(Cc2ccc3c(c2)OCO3)CC1	?	i	-22%	?	-32%	16µM*
COC(=O)C1=C(c2ccc(OC)c(OC)c2)C[C@@H]2CC[C@H]1N2C(=O)N1CCCCC1	0%	i	-13%	9.2µM*	-9%	8.2µM*
C[C@]12CCC3C(CC[C@]4(O)CC(O)CC[C@@]34C=O)[C@]1(O)CCC2C1=CC(=O)OC1 (some centres not stated)	/	/	/	-21%	/	10%
O=c1oc2ccccc2c(O)c1C(CC(O)c1ccc(-c2ccc(Br)cc2)cc1)c1ccccc1 (configuration not stated)	/	i	9%	?	/	?
CCOP(=S)(OCC)SCC(=O)NC(C(=O)O)C(C)C (configuration not stated)	-1%	i	3%	3%	-1%	4%
NC(CP(=O)(O)O)C(=O)O (configuration not stated)	/	/	/	-4%	/	-2%
SMILES	TGFb SMAD3 inh	S2 tox	ATXN2 expr inh	DT40 TDP1 no CPT	HepG2 viability	DT40 TDP1 CPT
Oc1ccc2c3c1O[C@H]1c4c(c5ccccc5n4Cc4ccccc4)C[C@]4(O)[C@H](C2)N(CC2CC2)CC[C@@]314	/	/	/	13µM*	/	12µM*
CC(=Nc1ccc2c(c1)CCC2)c1c(O)n(C)c(=O)n(C)c1=O	12%	i	2%	-28%	9%	-16%
COc1cccc(CCNCc2ccc(SC)cc2)c1	6%	i	-29%	?	-28%	-26%
COC(=O)[C@H]1[C@H]2C[C@@H]3c4[nH]c5cc(OC)ccc5c4CCN3C[C@H]2C[C@@H](OC(=O)/C=C/c2cc(OC)c(OC)c(OC)c2)[C@@H]1OC	3%	?	5%	13µM*!	5%	?
Cc1ccc2c(c1)[C@@H]1CN(C)CC[C@@H]1N2C(=O)Nc1cccc(C(F)(F)F)c1	?	i	?	11µM*	-92%	11µM*
CN(C)C1C(=O)C(C(N)=O)=C(O)[C@@]2(O)C(=O)C3=C(O)c4c(O)ccc(Cl)c4[C@](C)(O)C3CC12 (some centres not stated)	/	/	/	18µM*	/	16µM*
CC(C)CCNC(=O)c1c(N)n(Cc2ccc3c(c2)OCO3)c2nc3ccccc3nc12	2%	i	?	?	-3%	?
Cc1cccc(N(C)C(=S)Oc2ccc3c(c2)CCC3)c1	/	?	-13%	?	/	11%
CCN(CC)c1ccc(CN2CC=C(c3ccc(F)cc3)CC2)cc1	?	?	?	18µM*	-78%	18µM*
CCC(=NCCO)c1c(O)n(-c2ccc(Cl)cc2)c(=O)[nH]c1=O	1%	i	4%	0%	-3%	-10%
CCOc1ccc(CN2CCCC(C(=O)c3ccccc3OC)C2)cc1 (configuration not stated)	-24%	i	-32%	?	-23%	?
Cc1ccc(NC(=O)Cn2c(=O)oc3cc(S(=O)(=O)N4CCCCCC4)ccc32)cc1Cl	0%	/	/	21µM*	-12%	12µM*
CC(C)N1CCN(Cc2c[nH]c3ccccc23)CC1CCO (configuration not stated)	-3%	i	-12%	-12%	-11%	?
Cc1cc(N2CCOCC2)ccc1/C=C1\C(=O)NC(=O)N(c2ccccc2)C1=O	0%	i	-9%	?	1%	-31%
Cc1ccccc1N1CCN(S(=O)(=O)c2nnc(NC(=O)c3ccc(Cl)cc3)s2)CC1	-44%	i	10%	?	-26%	-5%
COc1ccc(CCNc2oc(-c3ccc(OC)c(OC)c3)nc2P(=O)(OC)OC)cc1OC	7%	?	-6%	?	7%	-30%
